High-throughput results as filed in PubChem.
A selection: hits, their analogues and other compounds. The true share with any hit is near 21%.
DT40 TDP1 CPT = growth inhibition of DT40 Tdp1-/-;hTDP1 cells with camptothecin (screen for TDP1 inhibitors). 420,000 tested, 12% active. Potency, µM (series often up to 46.2 µM), without a hit: at the highest dose activity change, negative = growth inhibition, actives largely listed as inhibitors. chicken DT40 Tdp1-/-;hTDP1 cells + 20 nM CPT, ATP luminescence, 48 h. AID 686979; note: potency is the fitted concentration of half-maximal effect; % is set by controls: 0 for no effect and ±100 for the full control effect; nearly all actives have a fitted effect of over 55% in size
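Chicken DT40 Tdp1-/- cells stably complemented with human TDP1 were seeded at 400 cells/well in medium containing 20 nM camptothecin, exposed to pin-transferred compounds, and grown at 37 °C for at least 48 hr. Viability was read as ATP luminescence.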
IL1B secr inh = blocks inflammasome-driven IL-1 beta release | activity change, % at 57.5 µM | THP-1 LPS/ATP IL-1B secretion, AlphaLISA, 16 h; hits give low values | AID 743279 | 360,000 tested, 4.7% active; in the data active = activity change below about -50%; inconclusive = mostly about -30% to -49%; note: % is set by controls: 0 for no effect and ±100 for the full control effect
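THP-1 cells pretreated 1 hr with compounds (up to 57.5 uM final), then stimulated with LPS (250 ng/mL final) plus ATP (1.25 mM final); secreted IL-1B measured by AlphaLISA after 16 hr, decreased signal indicating inhibition.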
ClpP mod = qHTS Assay for Activators of ClpP; ATP-dependent Clp protease proteolytic subunit (Bacillus subtilis (strain 168)), P80244; purified B. subtilis ClpP, FRET peptide cleavage, 20 min; Potency, µM (top dose mostly 57.5 µM), without a hit: at the highest dose activity change, negative = active; 340,000 tested, 1.9% active; AID 651965, 2013; active = well fitted falling curve with a large enough effect; inconclusive = small, poorly fitted or top-dose-only effect; inactive = no such curve, though single readings can be large or run the other way; note: potency is the fitted concentration of half-maximal effect; the source files actives as falling curves though it sought activators and does not explain the sign; nearly all actives have a fitted effect of over 65% in size
Target sequence (P80244 whole entry, looked up): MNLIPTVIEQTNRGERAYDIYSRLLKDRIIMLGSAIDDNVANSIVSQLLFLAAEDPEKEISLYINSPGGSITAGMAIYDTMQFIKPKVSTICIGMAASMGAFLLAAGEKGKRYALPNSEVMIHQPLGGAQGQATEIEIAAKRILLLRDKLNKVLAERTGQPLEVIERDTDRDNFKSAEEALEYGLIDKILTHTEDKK
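FRET quenching reversal measured ClpP activation: 10 microg/mL B. subtilis ClpP at pH 8 with the FRET-FV decapeptide, read at 430 nm after 320 nm excitation. The 20-min minus 0-min signal was scaled between DMSO/no-enzyme wells and ADEP (5.8 microM final).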
D3 antag = D3 dopamine receptor (human) antagonism | D3R cells, DiscoveRx beta-arrestin luminescence, antagonist mode; hits give low values | max response, negative = inhibition, % | 360,000 tested, 2.5% active | AID 652054; in the data active = max response below about -50%; inconclusive = no clear call, values can overlap the other calls; note: % is set by controls: 0 for no effect and ±100 for the full control effect
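Cells expressing the human receptor were seeded at 1500 cells/well, incubated overnight at 37 degrees C in 5% CO2, then exposed to library compounds with dopamine controls for 90 minutes at 37 degrees C before luminescent detection.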
DRD3 agonist = D3 dopamine receptor (human) agonism | P35462 | D3R DiscoveRx beta-arrestin cells, luminescence, 90 min | max activation, % | 410,000 tested, 0.58% active | AID 652048; in the data active = max activation above about 30%; note: 0% is about no effect
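Cells at 1500/well, incubated overnight, then treated with pinned compounds (dopamine as control) for 90 min at 37 degrees C. DiscoveRx reagent added for 30 - 60 minutes at room temperature; luminescence read.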
DT40 TDP1 no CPT = qHTS for Inhibitors of human tyrosyl-DNA phosphodiesterase 1 (TDP1): qHTS in cells in absence of CPT; DT40 Tdp1-/- hTDP1 cells, no CPT, ATP luminescence, 48 h; Potency, µM (series often up to 46.2 µM), for inactives: top-dose activity change, negative = growth inhibition, usual class: inhibitors; 420,000 tested, 15% active; AID 686978, 2013; note: potency is the fitted concentration of half-maximal effect; % is set by controls: 0 for no effect and ±100 for the full control effect; nearly all actives have a fitted effect of over 55% in size
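Chicken DT40 Tdp1-/- cells stably complemented with human TDP1 were seeded at 400 cells/well with DMSO in place of 20 nM camptothecin. After compound pinning, cells grew at least 48 hr at 37 °C; viability read by CellTiter-Glo luminescence.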
* hit, by the source's call; ? = inconclusive; . = no result given. Unless noted, calls come from the whole dose curve; as a rule, active = well fitted inhibition curve with a large enough effect; inconclusive = small, poorly fitted or top-dose-only effect; inactive = flat fitted curve, though single readings scatter.

SMILES	DT40 TDP1 CPT	IL1B secr inh	ClpP mod	D3 antag	DRD3 agonist	DT40 TDP1 no CPT
Clc1ccccc1-c1nc(NCc2cccnc2)c2ccccc2n1	-2%	.	.	.	.	-9%
CN(CCO)c1cnccn1	7%	6	.	4	3	16%
COc1ccc(SC[C@H](C)CN2CC[C@H](C)CCC2=O)cc1	?	-13	-1%	8	14	?
CSc1ncccc1C(=O)Nc1ccc(S(=O)(=O)NC2=NCCCCC2)cc1	-1%	5	.	15	20	-1%
CN(C)/C=C/c1oc2ccc(O)cc2c1[N+](=O)[O-]	5%	-9	.	-52*	-6	?
Cc1cc(C)cc(C(=O)Nc2ccc(NC(=O)c3cccs3)cc2)c1	?	4	10%	6	3	?
COc1cccc2c(C)cc(N3CCCCCC3)nc12	-15%	1	5%	-1	2	?
COc1cc(C=NO)nc(-c2ccccn2)c1	1.3µM*	61	0%	17	4	1.2µM*
CS(=O)(=O)c1nc(-c2ccc(Br)cc2)cc(-c2ccccc2)c1C#N	4.1µM*	-59*	-26%	-17	12	2.6µM*
O=C(NCCc1ccccc1)/C(=C/c1ccco1)c1ccccc1	26µM*	-9	1%	-11	-2	?
COc1ccc(N(C(=O)Cn2nnc3ccccc32)C(C(=O)NCc2ccco2)c2ccc(C)o2)cc1 (stereo not given)	-24%	-12	-2%	-5	2	-30%
O=[N+]([O-])c1ccc(CNc2ccc(Cl)cc2)s1	-21%	?	-1%	-8	6	-14%
O=[N+]([O-])c1ccc(CSc2ccc(S(=O)(=O)N3CCCC3)cn2)cc1	?	0	0%	2	-15	23µM*
CN1C(=O)N(CC(=O)N2CCN(c3ccccc3F)CC2)C(=O)C12CCCCC2	3%	-6	0%	24	4	4%
Cc1c(CN2CCCCC2C)c(=O)n(-c2ccccc2)n1C (stereo not given)	1%	-11	-1%	-58*	-13	1%
Cc1noc(C)c1NC(=O)Nc1cccc2c1O[C@@H](CN(C)C(=O)Nc1ccc3c(c1)OCO3)[C@@H](C)CN([C@H](C)CO)C2=O	?	-21	0%	-12	-5	?
CN/C(=C/[N+](=O)[O-])NCCSCc1csc(CN(C)C)n1	-13%	28	-1%	12	6	0%
CNC(=O)COc1coc(CN2CCN(Cc3ccccc3)CC2)cc1=O	8%	0	0%	6	0	-1%
Cn1c(-c2cccc(Br)c2)cnc1NCc1cccc(F)c1	?	.	1%	.	-6	?
N#CC(C#N)=C1C=CC=CN1/C(=C\c1ccccc1)C(=O)c1cccs1	1µM*	-18	-17%	-27	-18	3.7µM*
CC(=O)Nc1cccc(-c2cc(NC(C)=O)c3ncc(-c4ccc(C(C)=O)cc4)n3c2)c1	5.2µM*	0	-19%	90	5	7.3µM*
O=[N+]([O-])c1cc2c(cc1[N+](=O)[O-])OCCOCCOCCOCCO2	-22%	-86*	0%	9	0	-2%
CCN(C(=O)c1cn(C)c(=O)c2ccccc12)c1cccc(C)c1	-30%	.	-14%	.	-17	?
CCCn1c(=O)c2ccccc2n2c(SCC(=O)NCc3cccs3)nnc12	?	-3	-4%	19	-12	15µM*
O=C(CCn1c(=O)c2ccccc2n(Cc2ccc(F)cc2Cl)c1=O)NCc1ccc2c(c1)OCO2	-1%	.	-3%	.	8	?
Cc1ccc(C)c(N2CCN(CCCNC(=O)CCn3c(=O)c4cccn4c4cccnc43)CC2)c1	?	4	-8%	?	-8	?
COc1ccc(Nc2ccc(S(=O)(=O)N3CCCCC3)cc2[N+](=O)[O-])cc1OC	?	0	0%	18	3	21µM*
